From PubChem BioAssay (Tox21)
Where “and” joins values, the source holds several entries; their conditions need not be identical. Equal entries are not always repeated. Results filed as inconclusive are left out. Calls of active or inactive are those of the source. Unless noted, calls follow the shape of the dose curve; as a rule, active = well fitted curve in the direction sought with a large enough effect in the repeat runs; inconclusive = weak or mixed curves; inactive = no such curve, though single readings can be large; an effect the other way counts as inactive or inconclusive.

Tests used:
[1] = qHTS assay to identify small molecule antagonists of the estrogen receptor alpha (ER-alpha) signaling pathway using the BG1 cell line in the presence of 0.1 nM 17-beta-estradiol - cell viability counter screen (AID 1259241); also: nearly all actives have a fitted effect of over 40% in size; also: potency is read from the fitted curve at half-maximal effect
Summary of the method: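 Cytotoxicity counter-screen: live-cell protease activity measured by fluorescence (30 min reagent step) in the same wells. Cells were VM7Luc4E2 with endogenous ER-alpha and ERE-driven luciferase, treated 22 hr at 37C alongside 0.1 nM 17beta-estradiol final.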

[2] = qHTS assay to identify small molecule antagonists of the androgen receptor (AR) signaling pathway using the MDA cell line in the presence of 0.5 nM R1881 - cell viability counter screen (AID 1259242); also: nearly all actives have a fitted effect of over 45% in size; also: potency is read from the fitted curve at half-maximal effect
Summary of the method: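 Steps: plate MDA-kb2 cells, rest 5 hr at 37C without CO2; pin in compounds in DMSO; add R1881 to 0.5 nM final; incubate 16 hr; add CellTiter-Fluor, 30 min; read fluorescence.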

[3] = qHTS assay to identify small molecule HDAC inhibitors - cell viability counter screen (AID 1259365); also: series mostly up to about 92 µM; nearly all actives have a fitted effect of over 50% in size
Summary of the method: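 CellTiter-Glo luminescence (30 min, room temperature) reported viability after a 2 h compound exposure at 37 C. Cells: wild-type HCT-116, 1,500 per well, seeded the night before.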

[4] = qHTS assay to identify small molecule agonists of the sonic hedgehog signaling (Shh) pathway - cell viability counter screen (AID 1259366); also: nearly all actives have a fitted effect of over 50% in size; also: potency is read from the fitted curve at half-maximal effect
Summary of the method: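 Cytotoxicity counter screen: CellTiter-Fluor reagent added after 23 h compound exposure, then 1 h at 37C and fluorescence read. Cells were 3T3 Gli1-Luc, seeded 2,000 per well and dosed 4 h post-plating.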

[5] = qHTS assay to identify small molecule antagonists of the sonic hedgehog signaling (Shh) pathway - cell viability counter screen (AID 1259367); also: nearly all actives have a fitted effect of over 55% in size; also: potency is read from the fitted curve at half-maximal effect
Summary of the method: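 Tox21 library chemicals were tested on a Gli1-Luc NIH/3T3 clone (2,000 cells/well) stimulated by conditioned medium; viability was quantified as fluorescence from CellTiter-Fluor reagent added at 23 hr.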

[6] = qHTS assay to identify small molecule agonists of the sonic hedgehog signaling (Shh) pathway (AID 1259368; calls by dose curve;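 also: NIH/3T3-derived 3T3Gli1-Luc cells carrying a stable Gli1-driven firefly luciferase reporter; series mostly up to about 92 µM; nearly all actives have a fitted effect of over 15% in size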)
Summary of the method: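 Cells of a mouse NIH/3T3 clone stably expressing luciferase under the Gli1 transcriptional response element are exposed to test chemicals for 24 hr at 37 C. Pathway activation is detected as a rise in luminescence.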

[7] = qHTS assay to identify small molecule antagonists of the sonic hedgehog signaling (Shh) pathway (AID 1259369; calls by dose curve; also: nearly all actives have a fitted effect of over 45% in size; also: potency is read from the fitted curve at half-maximal effect)
Summary of the method: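 Cells are plated and held 4hr at 37 C, compounds (DMSO) are pinned in, conditioned medium is added to stimulate the pathway, and after 24hr luciferase reagent is added for 30min before luminescence is read.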

[8] = molecular target: Estrogen receptor beta (Homo sapiens) (UniProt Q92731); experiment: qHTS assay to identify small molecule agonists of the estrogen receptor beta (ER-beta) signaling pathway (AID 1259377; active = well fitted activation curve with a large enough effect in the signal ratio in the repeat runs, not every such curve was filed as active; the % refers to the signal ratio)
Chain of Estrogen receptor beta (Homo sapiens) (Q92731 whole entry, looked up): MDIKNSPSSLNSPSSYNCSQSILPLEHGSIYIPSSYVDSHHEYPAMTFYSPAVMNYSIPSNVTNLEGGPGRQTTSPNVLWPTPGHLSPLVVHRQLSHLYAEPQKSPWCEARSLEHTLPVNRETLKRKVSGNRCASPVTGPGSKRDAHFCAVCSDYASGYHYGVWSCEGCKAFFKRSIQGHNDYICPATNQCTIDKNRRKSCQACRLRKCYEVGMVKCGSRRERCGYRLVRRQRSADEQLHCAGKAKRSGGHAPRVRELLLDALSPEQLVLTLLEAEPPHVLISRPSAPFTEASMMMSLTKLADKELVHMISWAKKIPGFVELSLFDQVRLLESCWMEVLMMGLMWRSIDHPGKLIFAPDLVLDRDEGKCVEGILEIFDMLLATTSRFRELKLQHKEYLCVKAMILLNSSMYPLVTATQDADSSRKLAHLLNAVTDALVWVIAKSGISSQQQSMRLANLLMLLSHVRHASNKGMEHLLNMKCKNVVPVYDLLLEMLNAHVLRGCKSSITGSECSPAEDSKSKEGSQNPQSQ
Summary of the method: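 Ratiometric beta-lactamase FRET read-out came after 2 h substrate loading at room temperature. It followed 16 h compound treatment at 37C of GripTite HEK293T cells carrying a UAS-bla reporter, plated in 2% charcoal-stripped FBS medium.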

[9] = molecular target: Estrogen receptor beta (Homo sapiens) (UniProt Q92731); experiment: qHTS assay to identify small molecule antagonists of the estrogen receptor beta (ER-beta) signaling pathway (AID 1259378; active = well fitted inhibition curve with a large enough effect in the signal ratio in the repeat runs, not every such curve was filed as active; the % refers to the signal ratio; also: potency is read from the fitted curve at half-maximal effect)
Summary of the method: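 ER-beta-UAS-bla HEK293T cells in 2% charcoal-stripped FBS medium treated with compound plus 1nM final 17-beta-estradiol for 16 hr at 37C. Beta-lactamase reporter read by FRET substrate fluorescence after 2 hours at room temperature.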

[10] = qHTS assay to identify small molecule agonists of the androgen receptor (AR) signaling pathway in the presence of an antagonist - cell viability counter screen (AID 1259379); also: nearly all actives have a fitted effect of over 25% in size; also: potency is read from the fitted curve at half-maximal effect
Summary of the method: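 Cytotoxicity is assessed by CellTiter-Fluor in MDA-kb2 cells carrying an MMTV-driven luciferase reporter. Cells receive 3.0uM nilutamide plus compounds at 15 concentrations and incubate 16 hr at 37C without CO2 before fluorescence reading.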

[11] = qHTS assay to identify small molecule agonists of the estrogen receptor beta (ER-beta) signaling pathway - cell viability counter screen (AID 1259380); also: nearly all actives have a fitted effect of over 30% in size; also: potency is read from the fitted curve at half-maximal effect
Summary of the method: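 Cytotoxicity is measured in parallel with the reporter screen: after 16 hr compound exposure at 37C and a 2 hr LiveBLAzer step, CellTiter-Glo is added to the same ER-beta-UAS-bla HEK293T wells and luminescence read after 30 min.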

[12] = qHTS assay to identify small molecule antagonists of the estrogen receptor beta (ER-beta) signaling pathway - cell viability counter screen (AID 1259382); also: nearly all actives have a fitted effect of over 55% in size; also: potency is read from the fitted curve at half-maximal effect
Summary of the method: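 Cytotoxicity counter screen multiplexed with the beta-lactamase antagonist assay: GripTite HEK293T ER-beta-bla cells were treated 16 hr with test chemicals in the presence of 1nM 17-beta-estradiol, and viability was measured by CellTiter-Glo.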

[13] = qHTS assay to identify small molecule agonists or antagonists of the thyroid stimulating hormone receptor (TSHR) signaling pathway - wild type cell line counter screen (AID 1259384; calls by dose curve)
Summary of the method: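 Wild-type Hek293 cells, 800/well, 18 h at 37C, then compound with Ro20-1724 for 30 min RT. cAMP by HTRF (cAMP-d2/anti-cAMP cryptate), 1 h RT, fluorescence read. 15 concentrations, triplicates.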

[14] = qHTS assay to identify small molecule HDAC inhibitors (AID 1259364);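 also: wild-type HCT-116 cells with endogenous class I/II HDAC activity; top concentration of the series differs between compounds; nearly all actives have a fitted effect of over 45% in size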
Summary of the method: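 Cells (HCT-116, wild type) are seeded at 1,500 per well, incubated overnight, treated with compound in DMSO for 2 hr, then developed with HDAC-Glo I/II reagent for 30 min at room temperature.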

[15] = molecular target: Thyrotropin receptor (Homo sapiens) (UniProt P16473); experiment: qHTS assay to identify small molecule antagonists of the thyroid stimulating hormone receptor (TSHR) signaling pathway (AID 1259385; calls by dose curve; also: nearly all actives have a fitted effect of over 20% in size; also: potency is read from the fitted curve at half-maximal effect)
Chain of Thyrotropin receptor (Homo sapiens) (P16473 whole entry, looked up): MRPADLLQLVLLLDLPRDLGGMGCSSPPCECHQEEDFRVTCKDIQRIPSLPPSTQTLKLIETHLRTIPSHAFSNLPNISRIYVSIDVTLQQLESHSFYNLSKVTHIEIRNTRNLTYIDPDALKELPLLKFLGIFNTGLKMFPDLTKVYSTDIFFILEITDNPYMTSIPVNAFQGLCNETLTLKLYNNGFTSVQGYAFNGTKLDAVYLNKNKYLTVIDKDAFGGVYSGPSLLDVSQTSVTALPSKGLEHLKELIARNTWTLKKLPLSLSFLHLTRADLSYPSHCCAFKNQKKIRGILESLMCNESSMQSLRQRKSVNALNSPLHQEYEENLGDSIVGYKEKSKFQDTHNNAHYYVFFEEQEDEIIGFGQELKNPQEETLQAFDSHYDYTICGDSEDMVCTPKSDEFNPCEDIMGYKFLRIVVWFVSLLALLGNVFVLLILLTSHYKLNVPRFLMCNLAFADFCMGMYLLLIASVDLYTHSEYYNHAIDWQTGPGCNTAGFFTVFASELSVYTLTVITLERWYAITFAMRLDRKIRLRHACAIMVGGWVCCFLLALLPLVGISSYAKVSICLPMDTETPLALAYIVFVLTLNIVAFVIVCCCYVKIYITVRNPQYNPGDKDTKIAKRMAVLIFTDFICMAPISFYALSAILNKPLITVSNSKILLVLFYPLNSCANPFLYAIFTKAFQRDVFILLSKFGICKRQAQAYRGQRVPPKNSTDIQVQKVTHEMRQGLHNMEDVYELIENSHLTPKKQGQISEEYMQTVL
Summary of the method: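 TSHR-HEK293 cells (800/well) plated 18 h, then compounds with Ro20-1724 and TSH at 1.5 ng/mL final, 30 min at room temperature. cAMP quantified by HTRF (cAMP-d2/anti-cAMP-cryptate, 1 h); 15 concentrations in triplicate.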

[16] = qHTS assay to identify small molecule phospholipidosis (PLD) inducers (AID 1259344; active = well fitted curve in the direction sought with a large enough effect; an effect the other way counts as inactive or inconclusive; also: potency is read from the fitted curve at half-maximal effect)
Summary of the method: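 Image-based: LipidTOX Red pit count/intensity per well and per cell; HepG2, 24 h compound at 37 C, PFA fixation, Hoechst counterstain.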

[17] = molecular target: Androgen receptor (Homo sapiens) (UniProt P10275); experiment: qHTS assay to identify small molecule agonists of the androgen receptor (AR) signaling pathway in the presence of an antagonist (AID 1259381; calls by dose curve; also: nearly all actives have a fitted effect of over 15% in size)
Chain of Androgen receptor (Homo sapiens) (P10275 whole entry, looked up): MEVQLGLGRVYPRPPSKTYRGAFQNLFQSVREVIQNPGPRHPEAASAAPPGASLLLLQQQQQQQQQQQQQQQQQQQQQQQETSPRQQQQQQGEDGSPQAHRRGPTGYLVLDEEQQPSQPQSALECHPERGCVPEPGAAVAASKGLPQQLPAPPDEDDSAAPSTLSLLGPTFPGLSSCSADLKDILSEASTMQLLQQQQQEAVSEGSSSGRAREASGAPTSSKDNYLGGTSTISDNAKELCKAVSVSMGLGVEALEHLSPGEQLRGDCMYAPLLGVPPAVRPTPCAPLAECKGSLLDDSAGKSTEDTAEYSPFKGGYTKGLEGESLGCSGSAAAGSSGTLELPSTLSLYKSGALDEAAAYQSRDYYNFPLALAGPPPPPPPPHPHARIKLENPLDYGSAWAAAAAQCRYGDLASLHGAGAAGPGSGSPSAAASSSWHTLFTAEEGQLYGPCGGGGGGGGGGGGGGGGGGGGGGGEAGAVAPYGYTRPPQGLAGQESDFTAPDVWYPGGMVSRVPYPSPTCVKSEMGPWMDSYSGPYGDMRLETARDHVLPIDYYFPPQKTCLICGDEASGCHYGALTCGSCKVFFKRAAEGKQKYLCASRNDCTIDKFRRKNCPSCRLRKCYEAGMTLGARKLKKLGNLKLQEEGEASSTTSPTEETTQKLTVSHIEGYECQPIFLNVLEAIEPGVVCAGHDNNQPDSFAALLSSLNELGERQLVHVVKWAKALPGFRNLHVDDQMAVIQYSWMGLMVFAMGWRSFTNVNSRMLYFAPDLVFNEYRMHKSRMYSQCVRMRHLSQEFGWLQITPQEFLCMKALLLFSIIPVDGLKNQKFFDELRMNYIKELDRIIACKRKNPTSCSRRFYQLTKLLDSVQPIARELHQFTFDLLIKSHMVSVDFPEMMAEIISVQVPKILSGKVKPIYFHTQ
Summary of the method: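 Agonist-mode confirmation screen: human MDA-kb2 cells stably expressing luciferase under an MMTV promoter bearing AR and GR response elements, co-treated with 3.0uM nilutamide (final). Luminescence measured after 16hr compound incubation.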

[18] = molecular target: Estrogen receptor (Homo sapiens) (UniProt P03372); experiment: qHTS assay to identify small molecule agonists of the estrogen receptor alpha (ER-alpha) signaling pathway in the presence of an antagonist (AID 1259383; calls by dose curve; also: top concentration of the series differs between compounds; nearly all actives have a fitted effect of over 15% in size)
Chain of Estrogen receptor (Homo sapiens) (P03372 whole entry, looked up): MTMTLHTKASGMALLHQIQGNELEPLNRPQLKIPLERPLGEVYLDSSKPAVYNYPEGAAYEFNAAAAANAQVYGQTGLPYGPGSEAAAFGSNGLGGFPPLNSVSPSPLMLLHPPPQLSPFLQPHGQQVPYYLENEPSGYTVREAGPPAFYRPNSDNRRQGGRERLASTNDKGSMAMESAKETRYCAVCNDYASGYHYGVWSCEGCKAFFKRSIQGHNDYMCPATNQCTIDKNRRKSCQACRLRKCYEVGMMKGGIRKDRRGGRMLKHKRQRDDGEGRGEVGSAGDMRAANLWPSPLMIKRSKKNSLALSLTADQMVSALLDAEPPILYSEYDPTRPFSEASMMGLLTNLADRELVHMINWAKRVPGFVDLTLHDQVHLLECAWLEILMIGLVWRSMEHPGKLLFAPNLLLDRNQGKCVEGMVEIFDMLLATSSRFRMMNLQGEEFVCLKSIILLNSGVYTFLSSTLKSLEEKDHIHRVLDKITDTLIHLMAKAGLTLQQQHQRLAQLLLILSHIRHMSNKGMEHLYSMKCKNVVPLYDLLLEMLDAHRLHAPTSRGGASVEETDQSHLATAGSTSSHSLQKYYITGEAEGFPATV
Summary of the method: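 Agonist-mode confirmation in the presence of the ER antagonist ICI-182,780 at 10.0nM final. Breast-derived VM7Luc4E2 reporter cells were exposed to compounds for 22hr, and ERE-driven luciferase was quantified by luminescence.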

Measured: Potency

C1CCCC1
not listed: [14] | [15] | [16] | [17] | [18]
inactive: all other assays above

Cc1ccc(O)c(C(C)(C)C)c1
inactive: [1] | [2] | [14] | [3] | [4] | [6] | [10] | [12] | [13] | [15]

CCCCN(CCCC)C(=O)N(CCCC)CCCC
not listed: [11] | [15] | [16] | [17] | [18]
inactive: all other assays above

CN1CCC(Nc2ncc3ncnc(Nc4ccc(F)c(Cl)c4)c3n2)CC1
active: [16] 11.2 µM | [4] 29.8 µM | [7] 6.68 µM | [11] 11.9 µM | [15] 29.8 µM
not listed: [5] | [8] | [9] | [12] | [18]
inactive: all other assays above

Cc1c(C)c2c(c(C)c1OC(=O)CCC(=O)O)CC[C@@](C)(CCC[C@H](C)CCC[C@H](C)CCCC(C)C)O2
active: [10] 27.6 µM | [11] 1.95 µM
not listed: [8] | [9] | [12] | [14] | [17] | [18]
inactive: all other assays above

CC(C)(C)CC(C)(C)c1ccc(OCCOCC[N+](C)(C)Cc2ccccc2)cc1
active: [2] 43.2 µM and 21.1 µM | [4] 48.5 µM | [7] 4.22 µM | [9] 26.6 µM | [10] 27.3 µM and 21.1 µM | [11] 27.3 µM and 16.8 µM | [12] 27.3 µM and 15 µM
not listed: [5] | [17]
inactive: all other assays above

C/C(=C(/OCCOc1ccc(Cl)cc1)c1ccc(Cl)cc1Cl)n1ccnc1
active: [9] 13.3 µM | [11] 15 µM
not listed: [7] | [12] | [15] | [16] | [17] | [18]
inactive: all other assays above

[Cl][Au]([Cl])[Cl]
active: [1] 68.6 µM | [2] 24.3 µM | [4] 3.86 µM | [5] 4.86 µM | [7] 0.172 µM
inactive: [14] | [3] | [6] | [13]

CCc1oc2ccccc2c1C(=O)c1cc(Br)c(O)c(Br)c1
not listed: [8] | [9] | [11] | [14] | [15]
inactive: all other assays above
